# Bioassay records deposited in PubChem by National Center for Advancing Translational Sciences (NCATS).
# HEK293 cAMP cs: raises cAMP in parental HEK293 cells, TSHR agonist counter-screen; parental HEK293 CNG cAMP sensor, membrane potential fluorescence; Potency, µM (doses to about 57.1 µM), for the others: at the highest dose activation, hits mostly activators; 73,000 compounds, 2.5% hits; note: % of control where 0% means no effect; nearly all actives have a fitted effect of over 55% in size
#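 Counterscreen for endogenous-receptor signalling: CNG-channel HEK 293 cells report cAMP rise by membrane depolarization. After 60 min dye equilibration with 100 uM RO 20-1724, compounds incubated 30 min before bottom-read fluorescence at 590 nm.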
# TSHR agonist: TSH receptor (human) agonism. P16473. HEK293-CNG-TSHR cells (CNG channel as cAMP sensor), membrane potential dye, cAMP. Potency, µM (doses to about 57.1 µM), for inactives: top-dose activation, most hits filed as activators. 73,000 compounds, 0.48% hits; active = well fitted activation curve with a large enough effect in the main read-out, with a control signal flat, not every such curve was filed as active; inconclusive = small, poorly fitted or top-dose-only effect, or a change in a side signal; inactive = no such curve, though single readings can be large or run the other way; % of control where 0% means no effect;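 note: the control signal comes from parental cells without the receptor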
#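 cAMP rise detected as CNG-channel membrane depolarization by fluorescent dye (emission 590 nm), 30 min after compound, following 60 min dye loading containing 100 uM RO 20-1724 at room temperature. Cells: TSHR/CNG HEK 293, with parental CNG HEK 293 as control.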
# Casp1 inh: blocks human caspase-1 allosterically or competitively; P29466; Caspase-1 enzyme, Ac-WEHD-AFC fluorogenic rate; Potency, µM (highest dose often 57.5 µM), for the others: at the top dose activity change, negative = inhibition, hits mostly inhibitors; 75,000 compounds, 0.03% hits;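 note: plate controls were vehicle for no effect and no substrate for full effect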
# Target sequence (P29466 120-297 limits assumed): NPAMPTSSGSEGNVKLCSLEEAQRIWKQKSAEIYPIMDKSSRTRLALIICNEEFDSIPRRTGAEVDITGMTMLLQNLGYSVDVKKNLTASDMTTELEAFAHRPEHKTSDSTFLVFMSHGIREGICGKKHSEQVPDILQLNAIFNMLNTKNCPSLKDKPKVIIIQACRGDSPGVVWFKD
# Target sequence (P29466 317-404 limits assumed): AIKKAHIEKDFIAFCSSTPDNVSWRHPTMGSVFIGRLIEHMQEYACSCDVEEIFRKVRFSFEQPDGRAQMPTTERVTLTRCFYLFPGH
# 15-hLO inh: inhibitors of human 15-lipoxygenase (ALOX15). P16050. purified 15hLO-1, xylenol orange hydroperoxide absorbance. Potency, µM (titrated, usually from 57.1 µM), without a hit: at the top dose activity change, negative = inhibition, most hits filed as inhibitors. 74,000 compounds, 1.4% hits; note: % is set by controls: 0 for no effect and ±100 for the full control effect; nearly all actives have a fitted effect of over 55% in size
#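 Quantitative HTS in 25 mM Hepes pH 7.5 containing 0.01% Triton X-100: human 15hLO-1 at 40 nM, arachidonic acid at 50 uM, 6 min turnover. Product quantified via ferrous oxidation/xylenol orange, 573:405 nm absorbance ratio.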
# Caspase-7 inhib: allosteric or competitive inhibitors of human caspase-7; 75,000 compounds, 0.02% hits; recombinant caspase-7, Ac-DEVD-AFC fluorescence rate; P55210; AID 889; Potency, µM (doses to about 57.5 µM), for inactives: at the highest dose activity change, negative = inhibition, actives largely listed as inhibitors; active = well fitted inhibition curve with a large enough effect in the main read-out, with a control signal flat, not every such curve was filed as active; inconclusive = small, poorly fitted or top-dose-only effect, or a change in a side signal; note: % of control where 0% means no effect
# Target sequence (P55210 24-198 limits assumed): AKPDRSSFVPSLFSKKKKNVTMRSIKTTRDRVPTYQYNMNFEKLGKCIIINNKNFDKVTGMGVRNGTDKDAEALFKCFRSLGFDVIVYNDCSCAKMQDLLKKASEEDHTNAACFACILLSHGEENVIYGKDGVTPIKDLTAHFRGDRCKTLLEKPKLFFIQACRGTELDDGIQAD
# Target sequence (P55210 207-303 limits assumed): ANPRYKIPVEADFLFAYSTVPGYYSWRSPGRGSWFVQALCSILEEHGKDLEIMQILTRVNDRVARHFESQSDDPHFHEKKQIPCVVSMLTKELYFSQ
# 15-hLO-2 inh: 15-hLO-2 (ALOX15B) enzyme inhibition | purified 15hLO-2, xylenol orange hydroperoxide absorbance | Potency, µM (doses to about 57.1 µM), for the others: at the highest dose activity change, negative = inhibition, actives largely listed as inhibitors | 110,000 compounds, 0.56% hits | AID 881; note: % is set by controls: 0 for no effect and ±100 for the full control effect; nearly all actives have a fitted effect of over 60% in size
#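 Purified human 15hLO-2 (50 nM) preincubated 15 min with compound, then 45 uM arachidonic acid for 90 min at RT in 25 mM Hepes pH 7.5, 0.01% Triton X-100. Hydroperoxide detected by Fe-xylenol orange; 573/405 nm absorbance ratio.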
# * hit, by the source's call; ? = inconclusive; / = no result shown; ! = repeats disagree; [ ] = dose if it differs, or a comment. Sampled rows, rich in hits. Any-hit rate of the full collection: about 3%. Unless noted, calls come from the whole dose curve; as a rule, active = well fitted curve in the direction sought with a large enough effect; inconclusive = small, poorly fitted or top-dose-only effect, or another doubt; inactive = no such curve, though single readings can be large; an effect the other way counts as inactive or inconclusive. Potency is the fitted concentration of half-maximal effect.
SMILES,HEK293 cAMP cs,TSHR agonist,Casp1 inh,15-hLO inh,Caspase-7 inhib,15-hLO-2 inh
COC(=O)c1ccsc1NC(=O)CN1CCN(Cc2ccc3c(c2)OCO3)CC1,/,/,/,/,/,41%
CCOC(=O)C1CCN(c2c(NCc3ccc(C(=O)O)cc3)c(=O)c2=O)CC1,2%,6%,1%,7%,0%,/
Nc1nnnn1/N=C/c1ccccc1OCc1ccc(Cl)cc1Cl,32µM*,?,-3%,-3%,-9%,-14%
Cc1n[nH]c(C)c1S(=O)(=O)N1CCCC(C(=O)NC2CCCCC2)C1 (stereo not drawn),10µM*,?,-2%,3%,0%,/
CCCCCCNC(=O)Nc1ccc(S(=O)(=O)Nc2ccc(CCNC[C@H](O)COc3ccc(O)cc3)cc2)cc1,-12%,-34%,0%,7.9µM*,-4%,-5%
C[C@@H](C(=O)Nc1ccc2ccccc2c1)[C@@H]1C[C@@]1(C)[C@@H](NC(=O)c1cnccn1)c1ccccc1,?,?,-9%,/,-4%,11%
O=C(O)[C@H]1CN(C/C=C/P(=O)(O)O)CCN1,-9%,2%,1%,?,0%,13%
Nc1nc(SCCc2ccccc2)c2[nH]cnc2n1,-7%[11.4 µM],0%[11.4 µM],-1%[11.5 µM],1%[11.4 µM],1%[11.5 µM],6%[11.4 µM]
COc1ccc2c(Cc3c4ccccc4cc4ccccc34)cncc2c1O,-10%[11.4 µM],0%[11.4 µM],?,0%[11.4 µM],?,-15%[11.4 µM]
C=CCOC(=O)c1cc(-c2ccc(/C=C3\C(=O)NC(=O)C(C#N)=C3C)o2)ccc1Cl,/,/,/,/,/,13µM*
Cc1nnc(SCc2nnc(-c3ccc(Cl)cc3)o2)n1-c1ccccc1,7%,-2%[11.4 µM],0%,-2%,-4%,3%
Fc1ccc(-c2nc3nc4ccccc4nc3n2Cc2ccco2)cc1,?,?,-7%,-24%,-6%,-14%
Cc1cccc2cc3c(nc12)SC(=NCC1CCCO1)N(Cc1ccco1)C3 (stereo not drawn),30%,/,-13%,10µM*,-19%,-13%
FC(F)(F)c1cc(-c2ccco2)nc(-n2nnc3ccccc32)n1,25µM*,?,2%,-7%,-2%,-5%
COc1ccc(CNc2n[nH]c(NCc3ccc(OC)c(OC)c3)n2)cc1OC,2%,2%,-2%,28%,0%,33%
CC(=O)Nc1cccc(NC(=O)c2c(-c3c(Cl)cccc3Cl)noc2C)c1,-12%[11.4 µM],2µM*,-1%,1%[11.4 µM],-1%,9%
COc1ccc2[nH]cc(CCNc3cc(-c4cccc(C#N)c4)ncn3)c2c1,-15%,-13%,-13%,10%,-14%,8%
O=C(NCC1CC1)[C@H]1C[C@@H]1[C@H](NP(=O)(c1ccccc1)c1ccccc1)c1ccccc1,?,?,-1%,/,0%,3%
CC(C)(C)C(=O)OCOP(=O)(OCOC(=O)C(C)(C)C)C(C)(Oc1ccc(O)cc1)P(=O)(OCOC(=O)C(C)(C)C)OCOC(=O)C(C)(C)C,/,/,/,/,/,28%[0.0915 µM]
Cc1ccc2[nH]c(=O)c(CN(CCc3ccccc3)C(c3nnnn3Cc3ccco3)C(C)C)cc2c1 (stereo not drawn),15%,11%,?,?,-16%,/
COC(=O)COc1cccc(-n2cnnn2)c1,4%,-7%,1%,6%,-1%,4%
COC(=O)[C@@H]1CC[C@H](C)[C@@H](c2ccc(C)cc2)N1C(=O)c1ccc(/C=N\O[C@@H](C)CN2CCCc3nc(C)c(C)cc32)cc1,15%[11.4 µM],3%[11.4 µM],-1%[11.5 µM],-9%[11.4 µM],-1%[11.5 µM],/
COc1ccc(C(=O)c2cn[nH]c2-c2cc(Cl)ccc2O)cc1,-6%,-9%,-3%,20µM*,-2%,-6%
CCOC(=O)c1c(C)c(C(=O)Nc2ccc3c(c2)OCCO3)c(C)n1C,26%,-2%[11.4 µM],-1%,-1%,-1%,-6%
Nc1nc(=O)n(C2OC(CO)C(O)C2O)cc1Cl (stereo not drawn),/,/,-2%,5%,1%,1%
SMILES,HEK293 cAMP cs,TSHR agonist,Casp1 inh,15-hLO inh,Caspase-7 inhib,15-hLO-2 inh
COc1ccc(-c2noc(-c3ccccc3C(=O)NCc3ccco3)n2)cc1,16µM*,?,-3%,-3%,2%,-2%
CC(C)=CCC/C(C)=C/CO/N=C1/C[C@@H](O)[C@@H](O)[C@@H]2[C@@H]3C(=O)N(c4cccc(Oc5ccccc5)c4)C(=O)[C@H]3CC[C@@H]12,-1%[11.4 µM],-1%[11.4 µM],-5%[11.5 µM],-8%[11.4 µM],-1%[11.5 µM],/
O=C(Nc1ccccc1)c1cccc(-c2nnc(-c3ccccc3)o2)c1,32µM*,?,-1%,-8%,0%,-13%
Cc1cc(=O)c2c(O)c3c(O)cc(O)c4c5c(O)cc(O)c6c(O)c7c(=O)cc(C)c8c1c2c(c34)c(c65)c78,/,/,/,/,/,2.5µM*
N#CCCn1c(=O)c(-c2ccc(Cl)cc2)nc2cnc(Nc3ccccc3)nc21,6%,-12%,/,6%,?,-5%
O=C(O)c1[nH]c(=O)[nH]c(=O)c1CN1CCCCC1,-1%[11.4 µM],4%[11.4 µM],1%[11.5 µM],2%[11.4 µM],-1%[11.5 µM],2%[11.4 µM]
Cc1cccnc1NC(=S)NC(=O)c1cccs1,/,/,/,/,/,-11%
COc1ccc2nc(C)cc(N3CC(C)OC(C)C3)c2c1 (stereo not drawn),16µM*,?,0%,1%,-4%[0.00368 µM],0%
CCN(CC)CCNC(=O)CCn1c(=S)[nH]c2cc3c(cc2c1=O)OCO3,4%,13%,-1%,9%,2%,1%
CC(=O)Nc1cccc(C(=O)Oc2cccc(C)c2)c1O,7%,5%,-2%,16µM*,1%,0%
COc1cc(N=c2ssnc2Cl)cc(OC)c1OC,-6%,-1%,1%,3.2µM*,-1%,25µM*
Cc1cccc(NC(=O)c2cc3ccccc3o2)c1,25µM*,?,-1%,-10%,-1%,/
Cc1oc(-c2nc3ccccc3n2C)cc1C(=O)c1ccccc1,25µM*,?,-10%,?,-11%,/
C=CCn1c(SCc2c(C)noc2C)nc2ccccc2c1=O,/,/,/,/,/,-1%
CCOc1cccc(C(=O)c2ccc(O)c(O)c2O)c1,/,/,-2%,13µM*,-13%,?
Cc1nc2nc(-c3ccco3)[nH]n2c(=O)c1Cc1ccccc1,21%,21%,?,16µM*,-23%,12%[2.29 µM]
